Bioassay records (PubChem)
Compounds with a hit are over-represented: about 9% of the library has one in this group of screens.
HTT aggregate: inhibitors of mutant huntingtin aggregate formation in PC12 cells. PC12 HttQ103-GFP aggregates, Acumen cytometry, 40 h. Potency, µM (highest dose often 46.1 µM), inactives show at the highest dose activity change, negative = inhibition, hits mostly inhibitors. 220,000 tested, 1.1% active; also: % is scaled to controls: 0 for no effect and ±100 for the full control effect; nearly all actives have a fitted effect of over 60% in size
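Aggregates are detected as GFP objects 1–25 µm with signal 6 STDEV over background in lysates of induced PC12 cells. These carry Huntingtin exon 1 with 103 glutamines fused to GFP under an ecdysone promoter; compounds titrated.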
HTT ATP protect: protects HTT-Q103 PC12 cells, measured by ATP; PC12 HTT-Q103 induced, cytoprotection, ATP luminescence, 40 h; Potency, µM (top dose mostly 56.4 µM), for the others: cytoprotection (ATP increase), usual class: activators; 230,000 tested, 0.14% active; also: % of control where 0% means no effect; nearly all actives have a fitted effect of over 45% in size
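PC12 cells stably carrying ecdysone-inducible Htt exon 1 (Q103)–GFP were induced with 100 nM tebufenozide (final) alongside library compounds in a dose series. Cytoprotection was scored as retained ATP by ATPlite luminescence.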
KinaseGlo FLuc: counter-screen: inhibitors of Kinase-Glo firefly luciferase; Potency, µM (series often up to 38.3 µM), for the others: top-dose activity change, negative = inhibition, hits mostly inhibitors; 200,000 tested, 0.28% active; Kinase-Glo luciferase, ATP luminescence, 8 min; Q27757; also: % is scaled to controls: 0 for no effect and ±100 for the full control effect; nearly all actives have a fitted effect of over 60% in size
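Kinase-Glo luciferase light output from ATP and luciferin was measured with 10 uM ATP, within the enzyme's linear range. Buffer: 50 mM imidazole pH 7.2, 50 mM KCl, 7 mM MgCl2, 0.01% Tween 20, 0.05% BSA; luminescence read after 8 min at ambient temperature.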
HPGD inh: inhibitors of human 15-hydroxyprostaglandin dehydrogenase (HPGD) | P15428 | purified HPGD, NADH fluorescence kinetic, PGE2 substrate | Potency, µM, inactives show at the top dose activity change, negative = inhibition, actives largely listed as inhibitors | 150,000 tested, 4.3% active | AID 894; active = well fitted inhibition curve with a large enough effect, not every such curve was filed as active; inconclusive = small, poorly fitted or top-dose-only effect, or another doubt; inactive = no such curve, though single readings can be large or run the other way; also: % is scaled to controls: 0 for no effect and ±100 for the full control effect
Target sequence (P15428 whole entry, looked up): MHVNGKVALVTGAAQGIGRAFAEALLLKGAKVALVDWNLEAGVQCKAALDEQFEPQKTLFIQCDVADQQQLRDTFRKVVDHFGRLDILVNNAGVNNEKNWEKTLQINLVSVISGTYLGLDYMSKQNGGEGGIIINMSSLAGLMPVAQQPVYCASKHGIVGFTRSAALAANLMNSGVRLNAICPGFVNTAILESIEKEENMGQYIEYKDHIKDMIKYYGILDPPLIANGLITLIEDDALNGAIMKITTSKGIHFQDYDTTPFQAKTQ
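NADH formation kinetics: reaction with 30 uM PGE2 and 1 mM NAD+ (final), 20 nM enzyme, Tris-HCl pH 8 with Tween 20, after 15 min compound preincubation at room temperature. Fluorescence change, last versus first of five reads.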
ALDH1A1 inh: inhibitors of human aldehyde dehydrogenase 1A1 | 220,000 tested, 7.3% active | Potency, µM (series often up to 75.3 µM), inactives show at the highest dose activity, negative = inhibition, usual class: inhibitors | P00352 | AID 1030 | Purified ALDH1A1, NADH fluorescence, propionaldehyde substrate; active = well fitted inhibition curve with a large enough effect, not every such curve was filed as active; inconclusive = small, poorly fitted or top-dose-only effect, or another doubt; inactive = no such curve, though single readings can be large or run the other way;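 also: plate controls were no enzyme wells and a reference inhibitor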
Target sequence (P00352 whole entry, looked up): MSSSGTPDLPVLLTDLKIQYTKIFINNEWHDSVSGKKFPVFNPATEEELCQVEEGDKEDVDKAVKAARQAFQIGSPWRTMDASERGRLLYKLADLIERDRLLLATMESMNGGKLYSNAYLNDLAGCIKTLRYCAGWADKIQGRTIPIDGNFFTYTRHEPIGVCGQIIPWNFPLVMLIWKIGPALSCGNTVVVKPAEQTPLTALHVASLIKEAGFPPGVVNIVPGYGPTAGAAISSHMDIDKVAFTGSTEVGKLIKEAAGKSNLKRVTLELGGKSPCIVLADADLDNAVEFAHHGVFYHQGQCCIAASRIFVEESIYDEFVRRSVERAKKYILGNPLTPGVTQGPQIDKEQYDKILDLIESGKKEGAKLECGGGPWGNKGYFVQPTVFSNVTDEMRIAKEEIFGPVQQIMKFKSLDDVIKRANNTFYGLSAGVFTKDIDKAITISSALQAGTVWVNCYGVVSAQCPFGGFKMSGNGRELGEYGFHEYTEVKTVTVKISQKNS
Lamin A splicing: modulators of lamin A splicing; HeLa LMNA splicing GFP/RFP minigene ratio, 48 h; Potency, µM (highest dose often 46.1 µM), without a hit: top-dose ratio change, negative = inhibition, hits mostly inhibitors; 200,000 tested, 0.01% active; active = well fitted inhibition curve with a large enough effect in the signal ratio, with a control signal flat, not every such curve was filed as active; inconclusive = small, poorly fitted or top-dose-only effect, or effect the other way, or a change in a side signal; the % refers to the signal ratio; also: % is scaled to controls: 0 for no effect and ±100 for the full control effect
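Read-out is the ratio of GFP to DsRed2 object intensity, acquired by 488 nm laser-scanning cytometry on HeLa lamin A-EGFP minigene reporter cells. Compound incubation 48 hrs at 37 °C in Opti-MEM with 2% FBS; DMSO 0.5% final.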
Starred values were filed as active, the others as inactive; ? = inconclusive; · = not tested or not shown; [ ] = dose if it differs, or a comment. Unless noted, calls follow the shape of the dose curve; as a rule, active = well fitted curve in the direction sought with a large enough effect; inconclusive = small, poorly fitted or top-dose-only effect, or another doubt; inactive = no such curve, though single readings can be large; an effect the other way counts as inactive or inconclusive. Potency is read from the fitted curve at half-maximal effect.

SMILES	HTT aggregate	HTT ATP protect	KinaseGlo FLuc	HPGD inh	ALDH1A1 inh	Lamin A splicing
COc1ccc([C@@H]2C(C#N)=C(N)S[C@@H](c3ccccc3)[C@@H]2[N+](=O)[O-])cc1	-1.3%	·	-2.7%	-11.1%	?	-2.4%
O=C(Cn1c(CO)nc2ccccc21)NCCc1ccc(F)cc1	-0.1%	-14.2%	3.5%	·	-4.1%	-14.2%[46 µM]
CCOCCc1nn2c(=O)cc(COC(=O)COc3ccc(C)c(C)c3)nc2s1	·	·	·	·	·	1.2%[46 µM]
COc1cccc(/C=N/n2c(C)nc3ccccc32)c1OC	12.6µM*	-30.5%[10 µM]	-3.5%	-9.7%	?	?
S=C(NCCC(c1ccccc1)c1ccccc1)Nc1ccc(Cl)cc1	?	-69.9%	-3.6%	-11.9%	-13.7%	?
Cc1cc(Nc2nc3c(c(=O)n(C)c(=O)n3C)n2C)n(-c2ccccc2)n1	·	-15.3%[10 µM]	·	·	·	·
O=C(O)CSc1nc2c(c(=O)[nH]1)CCCC2	-12.1%	19.7%	·	·	8.0%	0.0%
COc1cc(OC)c(N(C)C(=O)CCNC(=O)Cn2cnc3ccccc3c2=O)cc1Cl	-11.2%	25.9%	2.3%	0.9%	1.0%	-8.6%
O=C(Nc1ccccc1Cl)N1CCN(c2ccc3nnc(-c4ccccc4)n3n2)CC1	?	-29.5%	-1.4%	?	?	-7.6%
O=C(O)CN1C(=O)/C(=C/C=C/c2ccccc2)SC1=S	21.6%	-134.4%	-0.6%	·	?	?
CCN(CC)c1ccc(/C=N/NC(=O)c2c(Cl)c(C)nn2C)cc1	11.2%	·	-4.9%	-24.9%	?	7.2%
O=C(CSCc1ccccc1)NNC(=S)Nc1cccc(Cl)c1Cl	?	23.2%[10 µM]	4.1%	-9.9%	3.55µM*	-9.5%
O=C(NNc1c2ccccc2nc2ccccc12)C(O)c1ccccc1 (configuration not stated)	10.3%[9.22 µM]	-1.4%[10 µM]	·	·	·	·
Cc1ccc(O)c(C(=O)c2cnc3c(c2)CN(C)C(=O)N3)c1	?	-3.3%	-3.0%	28.2µM*	25.1µM*	-13.9%
COc1ccc2ccc3c(c2c1)N=C[C@]1(O3)N(C)c2ccccc2C1(C)C	?	-57.0%	-1.8%	31.6µM*	?	?
CSC(=NNC(=O)c1ccc(O)cc1)SC	-4.3%	2.1%	?	15.8µM*	-9.2%	12.2%
O=C(C(F)C(F)(F)F)N1CCN(c2ccccc2)CC1 (configuration not stated)	-0.3%	0.1%[10 µM]	1.2%	-8.6%	1.4%	0.1%
CCOC(=O)c1ccc(NC(=O)c2c(NC(=O)CCC(=O)O)sc3c2CCCCC3)cc1	-6.6%[9.22 µM]	-22.3%[10 µM]	-1.7%	·	15.8µM*	·
Cc1ccccc1CS(=O)(=O)Cc1ccc(C(=O)NCc2ccco2)o1	8.6%	-0.7%	0.3%	1.0%	-7.9%	5.4%
O=C(Cc1cccs1)NC1C(=O)N2C(C(=O)[O-])=C(C[n+]3ccccc3)CSC12 (configuration not stated)	-9.7%	-11.0%	-13.8%	31.6µM*	28.2µM*	?
C[C@@]12C=Cc3occc3C1CC[C@@]13C[C@@H](CCC12)[C@@](O)(CO)C3 (some centres not stated)	·	-69.6%	4.3%[39.9 µM]	-5.0%	1.41µM*	·
C/C(=N/NC(=O)CNC(=O)c1cccnc1)c1ccc([N+](=O)[O-])cc1	-9.4%	-32.6%	0.9%	·	-2.2%	·
O=C(NCc1ccco1)c1cnn2c(C(F)(F)F)cc(-c3cccs3)nc12	27.9%	-17.2%[10 µM]	0.5%	?	?	?
O=C(c1ccc(NC(=O)C2(c3ccccc3)CCCC2)cc1)N1CCOCC1	8.7%[9.22 µM]	-4.9%[10 µM]	·	·	·	·
O=c1[nH]nc(SCCS(=O)(=O)c2ccc(F)cc2)n1-c1ccc2c(c1)OCCO2	-7.8%[9.22 µM]	41.0%[10 µM]	·	·	20µM*	·
SMILES	HTT aggregate	HTT ATP protect	KinaseGlo FLuc	HPGD inh	ALDH1A1 inh	Lamin A splicing
CC(=O)N(Cc1cc(=O)[nH]c2ccccc12)c1ccccc1	-8.5%	10.7%	-3.3%	-6.9%	6.5%	2.3%
CC(C)OC(=O)c1cccc(-c2ccc(C=O)o2)c1	-5.0%	·	-0.5%	-24.1%	6.31µM*	1.7%
COC(=O)c1ccc(NC(=O)Cc2ccc(F)cc2)cc1	0.6%	-17.5%	0.1%	·	3.5%	3.7%[46 µM]
COc1cccc(C(=O)c2c[nH]c(C(=O)NCc3cccnc3)c2)c1	-1.6%	-24.4%	2.4%	·	-11.0%	5.1%[9.22 µM]
COc1cc(C2NC(C(=O)O)CS2)ccc1OCc1ccccc1C#N (configuration not stated)	11.7%	15.4%	-22.6%	-16.6%	8.91µM*	6.4%
COc1cccc(NC(=O)NC2(C(F)(F)F)Oc3ccccc3O2)c1	23.9%	-21.3%[10 µM]	1.9%	-27.0%	35.5µM*	?
CCOC(=O)c1ccc(CC2S/C(=C(\C#N)C(C)=O)NC2=O)cc1 (configuration not stated)	23.2%	-34.7%	-1.5%	14.1µM*	-13.7%	?
O=C(CSc1ccc(-c2ccco2)nn1)N1CCCCCC1	-1.9%	-45.4%	-0.6%	·	?	?
CCOC(=O)c1sc(NCC2CCCO2)nc1C (configuration not stated)	?	?	1.6%	12.6µM*	-4.2%	-4.7%
CC(C)(C)OC(=O)NCCc1nnc(SCc2ccc(Cl)cc2)o1	2.8%	-11.8%	-6.1%	-8.6%	-12.8%	?
CCCCNC(=O)/C=C/c1ccc(OC)c(Br)c1	6.8%	6.2%[10 µM]	3.7%	25.1µM*	-0.8%	-4.2%
CCCCCCCN(C(=O)CCl)c1cccc(C)c1	-3.3%	-18.3%[10 µM]	1.9%	-25.6%	0.224µM*	-14.4%
COc1ccc(C(C#N)N2CCC(c3ccccc3)=N2)cc1OC (configuration not stated)	39.8%[9.22 µM]	26.4%[10 µM]	0.8%	·	2.24µM*	?
CCOC(=O)c1c(-c2ccccc2)nc2ccccn12	-4.9%	0.5%	-3.7%	-4.9%	0.5%	16.1%
CN1CCN(/N=C/c2nc(-c3ccccc3Cl)n3ccccc23)CC1	?	20.6%[10 µM]	0.5%	-13.9%	-6.0%	-6.2%
O=C(OCc1nnc(-c2ccccc2)o1)c1cc([N+](=O)[O-])ccc1Cl	20.1%	-42.9%	0.0%	·	-5.9%	?
OCCn1c(CSc2nnc(-c3ccco3)n2-c2ccccc2)nc2ccc(Cl)cc21	-9.6%	8.9%[10 µM]	0.7%	?	12.6µM*	3.2%
Cc1nn(C)c(Cl)c1NC(=O)OCc1ccc(Cl)cc1Cl	7.94µM*	-15.4%	0.4%	-20.5%	8.1%	1.2%
CCOC(=O)c1ccc(-n2c(C)ccc2C)cc1	?	4.9%[0.074 µM]	1.0%	?	-5.3%	9.4%
C=CCOC(=O)C(=O)/C=C/c1csc2ccccc12	-12.2%[9.22 µM]	7.3%[10 µM]	·	·	10µM*	·
O=C(NCSc1ccnc(SCNC(=O)c2ccc(F)cc2)n1)c1ccc(F)cc1	16.0%	11.6%[10 µM]	-1.0%	22.4µM*	?	7.3%
COc1ccc(C/C(N)=N/OC(=O)c2cccs2)cc1	10.7%	-23.0%	1.0%	·	-1.5%	?
